# Where a name gives a salt, the structure may show the parent alone.
# What was measured:
# [1] = test system: Staphylococcus aureus MW2 delta-mecA (mecA-); test: normalized GFP fluorescence (growth of mecA- strain) (fraction of control range); higher = more growth of mecA- strain; conditions: compound concentration: 150 uM; cefoxitin: subinhibitory; fluorescent label: GFP
# In short: (§1)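 Pre-induced S. aureus MW2 cells with the gene (DsRed) and without it (GFP) were mixed 1:1 in LB holding a subinhibitory antibiotic dose set daily and grown on 150 μM compound (1.5% DMSO) in 1536-well plates, single replicate, for 20 h at 37 °C. DsRed (540/590) and GFP (485/520) readings were scaled per plate between single-strain control medians. Plates with high untreated ratios and rows with DsRed/GFP >10 were excluded.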
# [2] = test system: Staphylococcus aureus MW2 (mecA+); test: normalized DsRed fluorescence (growth of mecA+ strain) (fraction of control range); higher = more growth of mecA+ strain; conditions: compound concentration: 150 uM; cefoxitin: subinhibitory; fluorescent label: DsRed
# In short: as §1
Structure (SMILES),normalized GFP fluorescence [1],normalized DsRed fluorescence [2]
CCN(CC)C(=O)/C(C#N)=C/c1cc(O)c(O)c([N+](=O)[O-])c1 [Entacapone],0.111,1.35
CCOC(=O)[C@H](CCc1ccccc1)N[C@@H](C)C(=O)N1[C@H](C(=O)O)C[C@@H]2CCC[C@@H]21,0.338,0.71
C=C(c1ccc(C(=O)O)cc1)c1cc2c(cc1C)C(C)(C)CCC2(C)C [Bexarotene],0.666,0.742
Oc1ncnc2[nH]ncc12,0.524,0.531
COC(=O)[C@@H]1[C@H]2C[C@H]3c4[nH]c5ccccc5c4CCN3C[C@@H]2CC[C@@H]1O,0.259,0.809
CCN1C(=O)NC(c2ccccc2)C1=O (stereo unspecified),0.469,1.21
O=C1CCC(N2C(=O)c3ccccc3C2=O)C(=O)N1 (stereo unspecified),0.261,0.635
CCCC(=O)OCOC(=O)C1=C(C)NC(C)=C(C(=O)OC)C1c1cccc(Cl)c1Cl (stereo unspecified) [Cleviprex (Clevidipine)],0.13,0.595
CCC(=O)O[C@]1(C(=O)CCl)[C@@H](C)C[C@H]2[C@@H]3CCC4=CC(=O)C=C[C@]4(C)[C@@]3(F)[C@@H](O)C[C@@]21C [Clobetasol propionate],-0.000558,1.15
COc1cc2nc(N(C)CCCNC(=O)C3CCCO3)nc(N)c2cc1OC (stereo unspecified),0.343,0.686
COc1cc2nc(N3CCN(C(=O)C4CCCO4)CC3)nc(N)c2cc1OC (stereo unspecified) [Terazosin HCl (Hytrin)],0.321,0.745
CCN1CCCC1CNC(=O)c1cc(S(N)(=O)=O)ccc1OC (stereo unspecified),0.362,0.764
COc1cc(Nc2c(C#N)cnc3cc(OCCCN4CCN(C)CC4)c(OC)cc23)c(Cl)cc1Cl [Bosutinib (SKI-606)],-0.0247,0.727
CN1CCN(C2=Nc3cc(Cl)ccc3Nc3ccccc32)CC1 [Clozapine (Clozaril)],0.0909,1.01
CCCCOc1ccc(C(=O)CCN2CCCCC2)cc1,0.00391,0.36
CO[C@H]1O[C@@H]2O[C@@]3(C)CC[C@H]4[C@H](C)CC[C@@H]([C@H]1C)[C@@]24OO3,0.327,1.13
CNS(=O)(=O)Cc1ccc2[nH]cc(CCN(C)C)c2c1,0.345,0.758
CC(C)n1c(/C=C/C(O)CC(O)CC(=O)O)c(-c2ccc(F)cc2)c2ccccc21 (stereo unspecified),0.0168,0.369
CCN(CC)CCCC(C)Nc1ccnc2cc(Cl)ccc12 (stereo unspecified),0.506,0.443
CN(C)c1cc(NC(=O)CNC(C)(C)C)c(O)c2c1C[C@H]1C[C@H]3[C@H](N(C)C)C(O)=C(C(N)=O)C(=O)[C@@]3(O)C(O)=C1C2=O [Tigecycline],0.473,0.779
CCCCNc1cc(C(=O)O)cc(S(N)(=O)=O)c1Oc1ccccc1,0.446,0.877
C[C@]12C=CC(=O)C=C1CC[C@@H]1[C@@H]2C(=O)C[C@@]2(C)[C@H]1CC[C@]2(O)C(=O)CO,0.371,0.647
O=C1CN2Cc3c(ccc(Cl)c3Cl)N=C2N1,0.237,0.896

# From the supplement of paper PMC7695840
